Only some compounds are listed: those with a hit (about 12% of all), similar ones and a draw of the others.
PLAP activator = PLAP enzyme activators, biochemical, luminescence, HTS; Alkaline phosphatase, placental type (Homo sapiens), P05187; purified PLAP enzyme, luminescent substrate read-out; stronger effect = higher value; activation fold at 20 µM; actives 1.2% (n = 96,000); AID 696, 2007; in the data active = activation fold above about 2
Target sequence (P05187 whole entry, looked up): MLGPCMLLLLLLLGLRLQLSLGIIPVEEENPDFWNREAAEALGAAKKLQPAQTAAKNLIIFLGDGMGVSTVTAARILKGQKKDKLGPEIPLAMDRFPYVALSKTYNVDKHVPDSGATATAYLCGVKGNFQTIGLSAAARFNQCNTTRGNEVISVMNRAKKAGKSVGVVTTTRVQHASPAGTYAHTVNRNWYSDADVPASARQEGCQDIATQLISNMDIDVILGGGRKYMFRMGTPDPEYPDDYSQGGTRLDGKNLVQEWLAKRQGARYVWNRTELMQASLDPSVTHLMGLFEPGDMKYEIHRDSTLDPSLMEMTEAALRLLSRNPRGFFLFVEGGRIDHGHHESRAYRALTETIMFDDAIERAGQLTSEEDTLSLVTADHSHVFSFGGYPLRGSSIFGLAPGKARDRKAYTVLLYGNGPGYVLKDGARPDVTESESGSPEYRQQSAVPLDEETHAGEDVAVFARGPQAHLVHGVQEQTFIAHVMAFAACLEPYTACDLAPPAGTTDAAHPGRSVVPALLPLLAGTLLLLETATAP
PostGolgi ctrl = growth inhibition of yeast control strain, primary screen, counter-screen for post-Golgi transport modulator project; efflux-deficient yeast background strain, growth absorbance A615, 16 h; inhibition, % at 10 µM; actives 5% (n = 98,000); AID 738, 2007
PostGolgi yeast = phenotypic screen on post-Golgi transport, primary screen; post-Golgi transport phenotypic cell assay; inhibition, % at 10 µM; actives 0.9% (n = 98,000); AID 739, 2007;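 also: yeast cells grown in 1536-well plates; yeast grown about 18 h at 30C before absorbance read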
Cav3 T inh = Cav3.2 calcium influx blockers – cell-based, Fluo-4 calcium fluorescence, FDSS, MLSMR library, primary screen; Voltage-dependent T-type calcium channel subunit alpha-1H (Homo sapiens), O95180; Cav3.2-expressing cells; stronger effect = lower value; B-score at 10 µM; actives 4% (n = 100,000);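 active = single-dose well whose peak fluorescence ratio is a statistical outlier from its plate by either plate-standardised score or position-corrected B-score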
D1 mod = D1 CRE-luciferase signal change, two-sided – cell-based, HEK293 D1, dopamine EC30, D1 allosteric modulator project, primary screen. D(1A) dopamine receptor (Homo sapiens), P21728. dopamine EC30 potentiation; actives deviate in either direction. B-score at 10 µM. actives 5.9% (n = 58,000);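 active = luminescence count or its row- and column-corrected plate score outside the 99.7% band of the plate's sample wells, on either side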
DAT uptake mod = changed hDAT dopamine uptake under cocaine IC80, either direction, primary screen, cocaine antagonist project, cell-based, LLC-PK1 hDAT, [14C]-dopamine uptake, MLSMR | AID 449768, 2010 | LLC-PK1 hDAT cells, [14C]-dopamine uptake with cocaine IC80; actives deviate in either direction | B-score at 10 µM | Sodium-dependent dopamine transporter (Homo sapiens), Q01959 | actives 1.3% (n = 110,000);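 active = Z score or B-score, a plate-position-corrected score, falls beyond the plate's 99.7% confidence bounds, in either direction; inactive = both scores lie inside the 99.7% bounds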;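 also: scored against the spread of the other compound wells on the same plate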
* hit, by the source's call; . = no result shown. Rule as the data show it, unless noted: active = inhibition above about 30%; inactive = the rest.

SMILES	PLAP activator	PostGolgi ctrl	PostGolgi yeast	Cav3 T inh	D1 mod	DAT uptake mod
O=C1Nc2ccc(Cl)cc2[C@@](C#CC2CC2)(C(F)(F)F)O1	.	.	.	-5.2*	.	1.6
Nc1nonc1C(=O)NCCNS(=O)(=O)c1ccc(Br)cc1	0.9	4	-15	0.61	.	0.012
O=C(CCS(=O)(=O)c1ccc(Br)cc1)N1CCN(c2ccccc2Cl)CC1	1.5	8	3	-5.7*	.	0.77
COC(=O)C[C@H]1c2cc(C(F)(F)F)ccc2S(=O)(=O)N1C1CCCC1	.	.	.	0.084	.	0.03
CCn1c(C(=O)N2CCC(C(=O)NCCCSC3CCCCC3)CC2)cc2sccc21	1.7	20	-1	-7*	-1.2	1.3
Cc1ccc(-c2nc(C#N)c(NCCc3ccccn3)o2)cc1	1	33*	0	0.82	.	-1.5
CSc1nc2ncc3c(n2n1)CC1c2ccccc2CCN1C3=O (stereo not drawn)	1.3	32*	3	0.64	.	1.1
O=C(Cn1nc(Cl)nc1Cl)c1cc2ccccc2oc1=O	1.5	1	-4	2	0.13	-1.1
Cc1cccc(NS(=O)(=O)c2ccc(C3CCCCC3)cc2)c1	1.1	50*	-5	-4.5*	.	-0.14
CC(C)C(C)(C#N)NC(=O)CSc1ncnc2sc(-c3ccccc3)cc12 (stereo not drawn)	0.9	40*	-12	-0.34	.	-0.74
Cc1cccc(Nc2ncccc2C(=O)NCc2cccs2)c1C	0.7	34*	-8	-2.6	.	1.1
CC(=O)CCS(=O)(=O)c1ccc(Oc2ccc(S(=O)(=O)CCC(C)=O)cc2)cc1	.	.	.	0.76	.	-1.6
c1ccc(-c2nc(-n3nc4ccccc4n3)nc3ccccc23)cc1	0.8	78*	10	0.66	.	0.81
CCOc1cccc(OCCCNCCCOC)c1	0.9	9	1	-0.56	-0.36	-0.82
Cc1cc(NC(=O)CN2C(=O)NC(Cc3ccccc3)C2=O)no1 (stereo not drawn)	0.7	7	-3	0.19	.	0.027
Cc1ccc(/C(CSc2nccn2-c2ncc(C(F)(F)F)cc2Cl)=N\O)cc1	1	24	-7	-6.2*	.	-0.52
O=C(NCc1ccc2[nH]c3c(c2c1)CCCC3)c1ccc(S(=O)(=O)N2CCOCC2)cc1	.	.	.	-0.3	.	0.027
CC(C)N(C(=O)COc1ccc(Br)cc1Cl)C(C)C	1.4	18	10	-5.5*	-0.21	0.14
Cc1ccc(-n2c(C)nc3c(cnn3-c3ccc(C)c(C)c3)c2=O)cc1C	1.5	47*	6	-0.51	.	0.94
Cc1[nH]n2c(=O)cc(-c3ccc([N+](=O)[O-])cc3)nc2c1-c1ccccc1	.	.	.	-4.4*	.	1.4
CC(=O)N1CCN=C1SCc1ccc(Br)cc1	1	11	18	-4.8*	1.5	0.5
O=C1CCCN1c1ccc(S(=O)(=O)Oc2ccc(Cl)cc2)cc1[N+](=O)[O-]	1.1	11	-5	-4	.	0.092
CC1CCN(C(=O)Cn2c(=O)n(CCc3ccccc3)c(=O)c3ccccc32)CC1	0.8	43*	21	-0.15	.	-0.46
CCOC(=O)Cc1csc(NC(=O)COc2ccc(N(C)S(=O)(=O)c3cccs3)cc2)n1	1.4	12	1	-4.7*	-0.9	0.29
CSC1=NCCN1C(=O)COc1ccccc1	0.9	2	-6	0.034	1	0.51
SMILES	PLAP activator	PostGolgi ctrl	PostGolgi yeast	Cav3 T inh	D1 mod	DAT uptake mod
CCOC(=O)CC(=O)CSc1nc2sc(C)cc2c(=O)n1Cc1ccco1	0.9	22	-5	0.26	2	-0.017
COc1ccc(C(=O)NCc2ccccc2OC)cc1	.	7	13	0.22	0.53	-0.13
COc1ccc(OC)c(-c2cc(C(=O)Nc3c(C)nn(Cc4ccccc4)c3C)no2)c1	1	38*	9	-2.7	2	-1.4
CCCc1nn(C)c2c1C(c1ccncc1)C(C#N)=C(N)O2 (stereo not drawn)	1	20	0	1.3	-1.6	-0.065
O=C(N1CCN(Cc2ccccc2)CC1)C12CC3CC(CC(C3)C1)C2	1.4	5	-2	0.088	-0.13	2.1
C/C(=N\NC(=O)CC1N=C(Cc2ccccc2)NNC1=O)c1ccc(Cl)cc1Cl (stereo not drawn)	1.3	5	-3	-4.7*	.	2.3
CCOC(=O)N1CCN(C(=O)CN(Cc2ccccc2)S(C)(=O)=O)CC1	1.2	5	5	0.39	-0.3	-0.024
Clc1ccc(Nc2ncnc3ccc(Br)cc23)cc1	1.1	33*	-3	-2.2	.	0.21
C(=C1/CCCC2=C1Nc1ncnn1C2c1ccccc1)/c1ccccc1 (stereo not drawn)	1.3	26	0	-0.02	.	0.11
c1ccc2c(c1)oc1c(N3CCOCC3)ncnc12	0.7	7	-15	0.24	3.6	-0.13
CCOc1ccc(NC(=O)C(C)Oc2ccccc2C(=O)Nc2ccc(C)c(Cl)c2)cc1 (stereo not drawn)	0.9	1	4	-0.087	.	2.7*
Cc1ccc(C)c2c3c([nH]c12)-c1nonc1CC3	0.8	4	4	-1.6	.	-2
CC(C)C(=O)Nc1cc(=O)[nH]c2ncnn12	0.8	6	1	-0.055	-1	0.36
CCOC(=O)Nc1sc(=S)n(C)c1C	.	5	-4	0.55	-0.35	-0.22
CCOC(=O)N1CCC(N2Cc3cccc(C(=O)Nc4ccc(OC)c(OC)c4)c3C2=O)CC1	1.6	37*	2	-0.51	-2.2*	-0.18
COc1ccccc1Nc1nc(N)nc(CN2CCN(Cc3ccccc3)CC2)n1	1.5	17	-2	-0.038	0.23	1.5
COc1ccc(Cn2nnnc2C(C(C)C)N2CCc3ccccc32)cc1 (stereo not drawn)	1.1	28	-1	-2.5	-0.3	0.35
CC1CCCN(C(C(=O)Nc2ccc3c(c2)OCO3)c2ccccc2)C1 (stereo not drawn)	2*	20	3	-2.8	-0.85	-0.065
CCC(=O)Nc1ccc(N2CCN(C(=O)c3ccccc3C)CC2)cc1	0.9	6	4	0.31	-0.61	-0.76
COC(=O)C(C(=O)NCC1CCCO1)C1CCCC1 (stereo not drawn)	1.1	7	23	0.34	.	0.0065
C#Cc1ccc2c(c1)COc1c3ccccc3nn1-2	.	.	.	-0.052	.	0.19
Clc1ccc(OCCSCc2nc3ccccc3[nH]2)cc1	0.9	15	-3	-8.3*	.	0.52
BrC(=C\c1ccccc1)/C=N/N1CCN(c2ccccn2)CC1	1.2	38*	-4	0.43	.	0.36

Screening data: PubChem, several laboratories
